Source: PubChem
L3MBTL1 block: qHTS Assay for the Inhibitors of L3MBTL1; hit rate 0.66% among 230,000; Potency, µM (highest dose often 57.1 µM), for the others: top-dose activity, negative = inhibition, actives largely listed as inhibitors; Lethal(3)malignant brain tumor-like protein 1 (Homo sapiens), Q9Y468; AlphaScreen L3MBTL1–H3K9me1 peptide binding; note: potency is the fitted concentration of half-maximal effect; % is set by controls: 0 for no effect and ±100 for the full control effect; nearly all actives have a fitted effect of over 60% in size
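First, the protein-peptide complex forms for 30 min at room temperature (L3MBTL1 50 nM, biotinylated H3K9me1 peptide 75 nM). Next, compounds are pin-transferred and incubated 30 min. Finally, AlphaScreen beads are added and read after 30 min.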
JMJD2E inh: qHTS Assay for Inhibitors of Human Jumonji Domain Containing 2E (JMJD2E); Lysine-specific demethylase 4E (Homo sapiens), B2RXH2; JMJD2E catalytic domain, FDH-coupled NADH fluorescence (FDH is formaldehyde dehydrogenase); Potency, µM (titrated, usually from 57.1 µM), for the others: top-dose activity change, negative = inhibition, actives largely listed as inhibitors; hit rate 1.6% among 230,000; AID 2147, 2009; active = well fitted inhibition curve with a large enough effect, not every such curve was filed as active; inconclusive = small, poorly fitted or top-dose-only effect, or another doubt; inactive = no such curve, though single readings can be large or run the other way;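 note: potency is the fitted concentration of half-maximal effect; 0% = wells with enzyme and -100% = buffer wells without enzyme; nearly all actives have a fitted effect of over 50% in size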
PI5P4K alpha inh: qHTS for Inhibitors of phosphatidylinositol 5-phosphate 4-kinase (PI5P4K); hit rate 1.2% among 330,000; PI5P4Kalpha enzyme, ADP-Glo luminescence, 60 min; hits give low values; AID 652105, 2013; max response, %; active = max response of -50% or lower; inconclusive = between -30% and -50%; inactive = -30% or higher; note: value at the top dose of about 77 µM; % is set by controls: 0 for no effect and ±100 for the full control effect
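Luminescence from ADP-Glo served as readout of PI5P4Kalpha activity in a qHTS format. Reaction: enzyme, substrate, compound, ATP at 5 microM final, 60 min at RT.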
BAZ2B block: qHTS Assay for Inhibitors of BAZ2B | Potency, µM (series often up to 114 µM), for inactives: at the top dose activity change, negative = inhibition, actives largely listed as inhibitors | AID 504333, 2011 | Bromodomain adjacent to zinc finger domain protein 2B (Homo sapiens), Q9UIF8 | AlphaScreen BAZ2B-H3K14Ac peptide displacement | hit rate 4.4% among 360,000; note: potency is the fitted concentration of half-maximal effect; % is set by controls: 0 for no effect and ±100 for the full control effect; nearly all actives have a fitted effect of over 60% in size
Target sequence (Q9UIF8 whole entry, looked up, the tested form may be a part): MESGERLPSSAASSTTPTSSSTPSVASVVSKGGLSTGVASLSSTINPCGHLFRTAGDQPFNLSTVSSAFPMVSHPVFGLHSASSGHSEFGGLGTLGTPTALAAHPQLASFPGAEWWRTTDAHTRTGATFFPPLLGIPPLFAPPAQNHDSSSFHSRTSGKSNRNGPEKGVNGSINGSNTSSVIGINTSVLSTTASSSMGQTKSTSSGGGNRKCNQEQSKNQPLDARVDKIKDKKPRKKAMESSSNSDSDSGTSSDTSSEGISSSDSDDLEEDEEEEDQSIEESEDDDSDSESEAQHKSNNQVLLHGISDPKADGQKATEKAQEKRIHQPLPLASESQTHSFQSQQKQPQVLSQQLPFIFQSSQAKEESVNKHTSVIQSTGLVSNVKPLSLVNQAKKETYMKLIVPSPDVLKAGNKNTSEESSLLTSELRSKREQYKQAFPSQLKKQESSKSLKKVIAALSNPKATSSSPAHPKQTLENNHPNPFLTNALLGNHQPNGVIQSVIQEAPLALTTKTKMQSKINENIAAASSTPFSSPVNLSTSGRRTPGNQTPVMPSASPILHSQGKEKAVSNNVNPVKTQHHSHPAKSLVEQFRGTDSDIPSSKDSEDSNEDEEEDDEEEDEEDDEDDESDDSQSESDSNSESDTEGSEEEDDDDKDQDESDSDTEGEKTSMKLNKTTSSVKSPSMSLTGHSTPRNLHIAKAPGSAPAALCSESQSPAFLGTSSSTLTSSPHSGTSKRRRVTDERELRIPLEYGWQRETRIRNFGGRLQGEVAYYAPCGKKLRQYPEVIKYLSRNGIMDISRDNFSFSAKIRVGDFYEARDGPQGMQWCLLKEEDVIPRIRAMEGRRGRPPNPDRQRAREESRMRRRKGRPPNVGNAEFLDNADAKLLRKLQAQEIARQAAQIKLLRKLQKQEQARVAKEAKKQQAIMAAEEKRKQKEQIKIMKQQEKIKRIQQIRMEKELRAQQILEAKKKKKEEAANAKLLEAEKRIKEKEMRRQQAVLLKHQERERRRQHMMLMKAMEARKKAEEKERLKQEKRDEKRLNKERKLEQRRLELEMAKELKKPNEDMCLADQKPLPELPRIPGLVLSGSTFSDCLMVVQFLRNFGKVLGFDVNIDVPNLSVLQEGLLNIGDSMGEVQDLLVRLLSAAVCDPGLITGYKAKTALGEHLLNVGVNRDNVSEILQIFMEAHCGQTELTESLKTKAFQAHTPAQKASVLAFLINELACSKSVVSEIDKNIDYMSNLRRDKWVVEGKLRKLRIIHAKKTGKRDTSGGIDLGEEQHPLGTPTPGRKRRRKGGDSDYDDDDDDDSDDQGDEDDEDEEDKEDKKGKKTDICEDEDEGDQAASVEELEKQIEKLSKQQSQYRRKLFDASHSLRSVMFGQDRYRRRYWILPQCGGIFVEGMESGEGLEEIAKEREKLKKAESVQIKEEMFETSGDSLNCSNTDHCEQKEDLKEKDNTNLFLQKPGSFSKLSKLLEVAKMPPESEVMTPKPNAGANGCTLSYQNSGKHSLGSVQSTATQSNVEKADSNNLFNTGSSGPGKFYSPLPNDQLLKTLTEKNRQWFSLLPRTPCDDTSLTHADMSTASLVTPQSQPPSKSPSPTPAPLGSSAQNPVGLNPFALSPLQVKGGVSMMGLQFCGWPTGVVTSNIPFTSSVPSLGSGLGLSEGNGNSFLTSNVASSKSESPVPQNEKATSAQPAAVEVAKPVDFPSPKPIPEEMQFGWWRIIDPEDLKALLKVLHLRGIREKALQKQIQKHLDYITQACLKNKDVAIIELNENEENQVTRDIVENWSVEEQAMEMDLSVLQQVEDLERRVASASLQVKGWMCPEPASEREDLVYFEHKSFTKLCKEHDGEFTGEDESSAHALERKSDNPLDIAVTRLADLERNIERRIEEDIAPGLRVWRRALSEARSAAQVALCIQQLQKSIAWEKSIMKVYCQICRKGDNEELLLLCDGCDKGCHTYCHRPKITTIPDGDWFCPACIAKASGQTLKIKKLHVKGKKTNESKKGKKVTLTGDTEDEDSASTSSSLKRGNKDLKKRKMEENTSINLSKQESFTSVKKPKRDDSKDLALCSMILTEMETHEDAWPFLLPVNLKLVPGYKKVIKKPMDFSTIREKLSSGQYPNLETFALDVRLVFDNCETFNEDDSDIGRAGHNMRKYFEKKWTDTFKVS
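Multi-concentration screen (max 110 uM) measuring displacement of acetylated histone H3 peptide from BAZ2B by AlphaScreen, using 50 nM protein, 50 nM peptide and 10 ug/mL streptavidin donor plus Ni-chelate acceptor beads.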
HP1b chromo inh: HTS for Inhibitors of HP1-beta Chromodomain Interactions with Methylated Histone Tails; AlphaScreen HP1-beta / biotin-H3K9me3 peptide binding; Potency, µM (doses to about 114 µM), inactives show at the highest dose activity change, negative = inhibition, most hits filed as inhibitors; hit rate 0.56% among 390,000; AID 540317, 2011; note: potency is the fitted concentration of half-maximal effect; nearly all actives have a fitted effect of over 70% in size
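Compound inhibition of the preformed complex between 50 nM HP1-beta and 50 nM biotinylated H3K9me3 peptide was read by AlphaScreen. Buffer was PBS pH 7.4 with 0.01% Tween-20. Incubations ran 30 min at room temperature, with 10 ug/mL donor/acceptor beads.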
JMJD2A Tudor: qHTS Assay for Inhibitors of JMJD2A-Tudor Domain; Lysine-specific demethylase 4A (Homo sapiens), O75164; AlphaScreen JMJD2A-Tudor / H3K4me3 peptide binding; Potency, µM (highest dose often 114 µM), for the others: at the highest dose activity change, negative = inhibition, most hits filed as inhibitors; hit rate 4.4% among 390,000; note: potency is the fitted concentration of half-maximal effect; % is set by controls: 0 for no effect and ±100 for the full control effect; nearly all actives have a fitted effect of over 50% in size
An asterisk follows results filed as active; ? = inconclusive; . = no result shown; [ ] = remark or other dose. An excerpt weighted towards active compounds, which were near 5.7% of everything screened. Unless noted, calls come from the whole dose curve; as a rule, active = well fitted inhibition curve with a large enough effect; inconclusive = small, poorly fitted or top-dose-only effect; inactive = no such curve, though single readings can be large or run the other way.

SMILES	L3MBTL1 block	JMJD2E inh	PI5P4K alpha inh	BAZ2B block	HP1b chromo inh	JMJD2A Tudor
COC(=O)c1ccc2c(=O)[nH]c(COC(=O)c3c(-c4ccccc4Cl)noc3C)nc2c1	3.9%	.	-1.6	-5.1%	15.2%	-22.3%
O=C(CSc1ccccc1)N1CCCC(N2CCN(c3ccccc3)CC2)C1 (configuration not stated)	.	.	-3.1	?	18.2%	-19.1%
Cc1cccc(-c2nc(Nc3ccc(N4CCOCC4)cc3)c3ccccc3n2)c1	-20.8%	-27.6%	3.9	25.1µM*	-35.2%	39.8µM*
CC1=C(C(=O)N(C(C)C)C(C)C)CC(CC(=O)NCCCN(C)C)C(=O)N1CCCN1CCCC1=O (configuration not stated)	.	.	-0.3	.	.	.
CCc1cccc(NC(=O)COc2cc(=O)n(CC)c3ccccc23)c1	.	.	.	-1.4%	30.1%	-20.2%
CCOC(=O)c1nn(C)c(=S)n(C)c1=O	.	.	0.2	.	30.9%	-5.5%
S=c1[nH]nc(COc2ccccc2)n1/N=C/c1c(Cl)cccc1Cl	.	.	1.5	2.0%	5.2%	-11.4%
CC(OC(=O)CCc1nc2ccccc2c(=O)[nH]1)C(=O)c1ccc(C(C)(C)C)cc1 (configuration not stated)	-4.2%	13.2%	-14.3	-32.2%	?	-19.7%
CCOc1cc(/C=N/NC(=O)N/N=C/c2ccc(O)c(OCC)c2)ccc1O	.	.	-19.0	.	11.6%	-11.9%
O=C(NN1C(=O)/C(=C/c2ccc(O)c(O)c2)SC1=S)c1ccccc1	?	.	-52.5*	5.62µM*	?	12.6µM*
CC1CCN(CCCCOc2ccccc2F)CC1	.	.	-12.4	50.1µM*	0.9%	10µM*
Oc1ccc(/C=N/Nc2ccnc3cc(Cl)ccc23)cc1O	.	?	?	39.8µM*	-19.1%	-11.8%[11.4 µM]
CCSc1nnc(Cc2cc(=O)[nH]c(=O)[nH]2)n1-c1cccc(C)c1	.	1.1%	1.5	-1.6%	52.0%	-19.9%
O=C1C=C(c2ccc(Cl)c(C(F)(F)F)c2)C[C@@H](c2ccc(Cl)cc2)C1	7.0%	.	13.1	2.1%	59.4%	-9.4%
COc1ccc(-c2nnc(OCc3nc4ccccc4n3C)c3ccccc23)cc1	-0.3%	-24.9%	-22.0	-35.4%	2.8%	50.1µM*
CS(=O)(=O)Nc1ccc(-c2ccc(/C=C3\SC(N)=NC3=O)o2)cc1	-6.0%	.	-65.0*	-5.3%	16.6%	-29.3%
COc1ccc(-c2ccc(OC)c(C3C4C=CCCC4(C)C(=O)N3Cc3ccccc3)c2)cc1OC (configuration not stated)	.	.	.	.	-11.2%	?
Cc1ccc(C)c(/C=C/C(=O)c2ccccc(=O)c2O)c1	1.4%	22.4µM*	-21.2	56.2µM*	-25.9%	?
CC(=O)N1CCc2cc(S(=O)(=O)Nc3ccc(C)c(C)c3)ccc21	.	.	.	.	.	-6.1%
Cc1ccc(C)c(NC2=C(c3ccc(C(F)(F)F)cc3)C(=O)c3ccccc32)c1	.	.	.	?	-19.5%	?
COc1ccccc1NC(=O)c1cc(=O)c2ccc(C)c(C)c2o1	.	.	.	-25.5%	18.4%	-14.2%
CCOc1ccc(C(C)=O)cc1CN1C(=O)NC2(CCCCCCC2)C1=O	7.5%	6.5%	1.0	-2.1%	31.9%	-8.3%
CC(C)c1nn2c(=O)cc(COC(=O)c3ccccc3NC(=O)c3cccs3)nc2s1	.	.	.	-1.7%	44.9%	4.0%
Cc1c(N=C2C=C(Br)C(=O)C(Br)=C2)c(=O)n(-c2ccccc2)n1C	.	-15.9%	-78.5*	20µM*	28.2µM*	56.2µM*
COc1cc(C(=O)OCC(=O)c2cc(C)n(C)c2C)cc(OC)c1OC	-3.1%	?	-9.5	0.5%	?	31.6µM*
SMILES	L3MBTL1 block	JMJD2E inh	PI5P4K alpha inh	BAZ2B block	HP1b chromo inh	JMJD2A Tudor
O=C(O)CC(NCc1ccco1)C(=O)Nc1cccc(O)c1 (configuration not stated)	.	-2.1%	-4.6	-36.7%	-2.6%	3.16µM*
COCCNCCCCOc1ccc(Br)cc1C	5.2%	?	1.4	50.1µM*	?	1.12µM*
Cc1ccc(OCCCNCCO)c(Br)c1	.	6.3%	8.9	0.0%	35.6%	-6.6%
COc1ccccc1N1CCN(S(=O)(=O)c2ccc3c(c2)NC(=O)C(C)S3)CC1 (configuration not stated)	.	.	2.5	-18.1%	23.3%	-22.3%
CCOc1ccc(/C=C2\SC(=S)N(NS(=O)(=O)c3ccccc3)C2=O)cc1OC	-13.2%	-7.2%	-5.2	?	-8.6%	?
CC1(C)CC(=O)C(C(=O)C2CCN(S(=O)(=O)c3ccccc3)CC2)C(=O)C1	.	-11.3%	0.5	-9.0%	12.1%	100µM*
C/C(=N\Nc1nc2ccccc2[nH]1)c1ccc(C)o1	-7.7%	0.0%	-8.5	44.7µM*	-24.8%	?
O=C(/C=C/c1ccccc1)NC(=O)c1ccccc1O	.	7.1%	0.9	79.4µM*	23.5%	?
O=C(/C=C/c1ccco1)NC(=S)Nc1ccccc1O	-28.5%	1.4%	-17.2	39.8µM*	?	-8.3%[11.4 µM]
COc1ccc(CN(C)CC(O)COc2ccc(-c3ccccc3)cc2)cc1OC (configuration not stated)	.	.	9.1	79.4µM*	50.1µM*	35.5µM*
CCc1n[nH]c(=S)n1/N=C/c1ccc(NC(C)=O)cc1	0.2%	-5.5%	1.1	?	-23.7%	5.01µM*
Cc1cccn2c(=O)c3cc(C(=O)NC(C)C)n(C)c3nc12	.	.	.	1.3%	40.5%	1.3%
COc1ccc(-c2ccc(F)cc2)cc1C1C2C=CCC(C)C2C(=O)N1Cc1ccccc1 (configuration not stated)	.	.	.	.	20.5%	-18.6%
C=Cc1ccc(Cn2c(=O)n(CC3CCC(C(=O)NC(C)C)CC3)c(=O)c3sccc32)cc1 (configuration not stated)	.	.	.	-7.5%	-11.4%	-17.0%
CCn1c(CSCc2ccccc2)n[nH]c1=S	5.9%[11.4 µM]	-9.1%	3.2	-24.9%	23.1%	17.8µM*
O=[N+]([O-])c1ccc(O)c(/C=N\N=C2c3ccccc3-c3ccccc32)c1	-5.4%	8.9%	17.1	?	-12.8%	-34.3%
O=c1[nH]c(NC2CCCCC2)c([N+](=O)[O-])c(=O)[nH]1	11.4%	-0.6%	-76.3*	11.2%	39.3%	1.4%
COc1cc2nc(N3CCN(C(=O)C4CCCO4)CC3)nc(N)c2cc1OC (configuration not stated)	5.2%	28.2µM*	4.4	2.1%	7.3%	?
COc1ccc(-c2nc(CN3CCC(C(=O)NCCCN4CCN(c5ccccc5F)CC4)CC3)c(C)o2)cc1OC	.	.	.	?	23.5%	-22.9%
CCCCOC(=O)c1ccc(NC(=O)c2csnn2)cc1	.	.	.	2.9%	17.0%	-5.0%
O=C1c2ccccc2C(=O)c2cc(S(=O)(=O)Nc3ccccc3)ccc21	-17.3%	2.6%	0.0	11.2µM*	?	?
